Experimental data: PubChem BioAssay (Tox21)
“And” between values parts separate entries of the source, which are not always exact repeats. Equal values may be shown once. Results filed as inconclusive are left out. Where a call stands in place of a potency, no number is given. Some structures have more than one record in an assay (separate samples or runs), and their calls can disagree. The source made the active and inactive calls. Unless noted, calls follow the shape of the full dose curve.

Key:
[1] = Nuclear factor erythroid 2-related factor 2/antioxidant responsive element (Nrf2/ARE) small molecule agonists: qHTS cell viability counter screen in human keratinocytes (AID 1919968; active = well fitted curve in the direction sought with a large enough effect in the repeat runs; an effect the other way counts as inactive or inconclusive; also: nearly all actives have a fitted effect of over 55% in size; also: potency is read from the fitted curve at half-maximal effect)
Method in brief: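 Cytotoxicity was multiplexed with the Nrf2/ARE luciferase assay in the same wells. Stably transfected HaCaT keratinocytes were treated with test compounds for 23 h at 37 C. Cell viability was then measured by CellTiter-Fluor fluorescence.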

[2] = molecular target: KiSS-1 receptor (Homo sapiens) (UniProt Q969F8); experiment: Human kisspeptin (KISS1R) small molecule agonists, calcium flux assay in KISS1R-HEK293 cells (AID 1920064; active = well fitted curve in the direction sought with a large enough effect in the repeat runs; an effect the other way counts as inactive or inconclusive)
Method in brief: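 Agonist activity is monitored as intracellular calcium rise in engineered HEK293 cells carrying human KISS1R. Cells are dye-loaded for 1 h at 37 C before compound addition, and fluorescence is recorded for 3 min.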

[3] = G protein-coupled receptor (GPCR) small molecule agonists, calcium flux assay: HEK293 wild type cell line counter screen (AID 1920065)
Method in brief: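 Seed cells, incubate 18 h (37 C, 5% CO2); add calcium dye, 1 h at 37 C; pin-transfer compounds, ATP control or DMSO; read fluorescence 480/540 nm each second for 3 min.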

[4] = p53 small molecule agonists, cell-based qHTS assay with human liver microsomes (AID 1963577)
Method in brief: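 Compounds act here after metabolic activation: human liver microsomes and NADPH, both at 0.5 mg/mL final, were co-added to p53RE-bla cells. Incubation ran 16 h at 37 C, followed by LiveBLAzer detection.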

[5] = p53 small molecule agonists, cell-based qHTS assay with rat liver microsomes (AID 1963578)
Method in brief: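 Read-out is beta-lactamase reporter fluorescence (LiveBLAzer, 2 h, room temperature, dark) in p53RE-bla cells treated 16 h at 37 C with compound, rat liver microsomes and NADPH, both 0.5 mg/mL final.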

[6] = p53 small molecule agonists, cell-based qHTS assay with human liver microsomes: qHTS cell viability counter screen (AID 1963579); also: nearly all actives have a fitted effect of over 45% in size
Method in brief: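 Cells carrying the p53 response-element beta-lactamase reporter are treated for 16 h at 37 C with test compounds in the presence of human liver microsomes and NADPH (both 0.5 mg/mL final); ATP-based CellTiter-Glo luminescence then reports viability.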

[7] = p53 small molecule agonists, cell-based qHTS assay with rat liver microsomes: qHTS cell viability counter screen (AID 1963580); also: nearly all actives have a fitted effect of over 45% in size
Method in brief: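 Cytotoxicity counter screen: intracellular ATP measured by CellTiter-Glo luminescence in the same wells as the beta-lactamase reporter read, on HCT-116 p53RE-bla cells exposed 16 h at 37 C to compounds with rat liver microsomes and NADPH, each 0.5 mg/mL final.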

[8] = p53 small molecule agonists, cell-based qHTS assay: qHTS cell viability counter screen (AID 1963581); also: nearly all actives have a fitted effect of over 45% in size
Method in brief: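 Viability was counter-screened in parallel with the p53 agonist reporter by measuring intracellular ATP luminescence in the same HCT-116 p53RE-bla wells after 16 h compound treatment at 37 C.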

[9] = p53 small molecule agonists, cell-based qHTS assay (AID 1963582; active = well fitted activation curve with a large enough effect in the signal ratio in the repeat runs, not every such curve was filed as active; the % refers to the signal ratio)
Method in brief: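 Cells carrying a p53-responsive bla reporter are treated with test compounds for 16 h at 37 C; beta-lactamase activity is then detected with LiveBLAzer B/G FRET substrate after 2 h at room temperature.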

[10] = molecular target: 5-hydroxytryptamine receptor 2A (Homo sapiens) (UniProt P28223); experiment: 5-hydroxytryptamine receptor 2A (HTR2A) small molecule antagonists, cell-based qHTS assay (AID 1963586); also: nearly all actives have a fitted effect of over 45% in size
Method in brief: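 CHO cells stably expressing human HTR2A were plated for 18 h at 37 C, then loaded with calcium dye for 1 h. Compounds were preincubated 5 min at room temperature before DOI (4 nM solution) was added. Kinetic fluorescence was read for 3 min.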

[11] = molecular target: 5-hydroxytryptamine receptor 2A (Homo sapiens) (UniProt P28223); experiment: 5-hydroxytryptamine receptor 2A (HTR2A) small molecule agonists, cell-based qHTS assay (AID 1963587); also: nearly all actives have a fitted effect of over 30% in size; also: potency is read from the fitted curve at half-maximal effect
Method in brief: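 CHO cells stably expressing human HTR2A, plated 18 h, loaded with calcium dye 1 h at 37 C. Agonist mode: compounds added and intracellular calcium fluorescence recorded kinetically for 2 min at 1 sec intervals.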

[12] = molecular target: Muscarinic acetylcholine receptor M1 (Homo sapiens) (UniProt P11229); experiment: Cholinergic receptor muscarinic 1 (CHRM1) small molecule antagonists, cell-based qHTS assay (AID 1963588); also: nearly all actives have a fitted effect of over 40% in size
Method in brief: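 Compounds were tested at 15 concentrations in three independent runs. Dye-loaded CHRM1-CHO cells were exposed 5 min at room temperature before stimulation by acetylcholine added at 50nM. Intracellular calcium was read kinetically on FDSS for 3 min.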

[13] = molecular target: Muscarinic acetylcholine receptor M1 (Homo sapiens) (UniProt P11229); experiment: Cholinergic receptor muscarinic 1 (CHRM1) small molecule agonists, cell-based qHTS assay (AID 1963589); also: nearly all actives have a fitted effect of over 35% in size; also: potency is read from the fitted curve at half-maximal effect
Method in brief: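 Cells were plated and incubated 18 h at 37 C/5% CO2, loaded with calcium dye for 1 h at 37 C, then treated with compounds in DMSO. Fluorescence was recorded kinetically at 1 sec intervals.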

[14] = cAMP Responsive Elements (CRE) small molecule agonists, cell-based qHTS assay (AID 1963590)
Method in brief: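 Cells carrying a CRE-driven beta-lactamase reporter (HEK 293T) are seeded, incubated overnight (18 h), and treated with test compounds for 3 h at 37 C; reporter activity is then detected with a FRET substrate after 2 h at room temperature.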

[15] = cAMP Responsive Elements (CRE) small molecule antagonists, cell-based qHTS assay (AID 1963591; active = well fitted inhibition curve with a large enough effect in the signal ratio in the repeat runs, not every such curve was filed as active; the % refers to the signal ratio)
Method in brief: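 Cells (CRE-bla HEK 293T, DMEM with 10% dialyzed FBS and 25 mM HEPES) are seeded and incubated 18 h. Compounds are added with NKH477 agonist at 0.25 uM final for 3 h, then FRET substrate for 2 h.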

[16] = molecular target: Beta-2 adrenergic receptor (Homo sapiens) (UniProt P07550); experiment: Adrenergic beta2 receptor (ADRB2) small molecule antagonists, cell-based qHTS assay (AID 1963592); also: series mostly up to about 92 µM; nearly all actives have a fitted effect of over 50% in size
Method in brief: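 Assay format: CHO-ADRB2 cells, 18-20hr seeding at 37C/5% CO2, then compound plus 1nM isoproterenol agonist mix for 0.5hr RT. Homogeneous time-resolved fluorescence cAMP detection after 1hr, expressed as 665/615 nm ratio.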

[17] = molecular target: Beta-2 adrenergic receptor (Homo sapiens) (UniProt P07550); experiment: Adrenergic beta2 receptor (ADRB2) small molecule agonists, cell-based qHTS assay (AID 1963593);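 also: CHO cells stably overexpressing human ADRB2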
Method in brief: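 CHO cells stably over-expressing ADRB2 were plated overnight at 37C, then dosed with compounds plus a stimulation mix containing 100uM IBMX and 25uM Ro-20-1724 for 0.5hr at room temperature. cAMP was measured by HTRF competition, 1hr.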

[18] = molecular target: D(2) dopamine receptor (Homo sapiens) (UniProt P14416); experiment: Dopamine D2 receptor (DRD2) small molecule agonists, cell-based qHTS assay (AID 1963594); also: nearly all actives have a fitted effect of over 35% in size; also: potency is read from the fitted curve at half-maximal effect
Method in brief: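 HEK293 cells stably expressing human DRD2, pre-treated with PDE inhibitor Ro20-1724 (0.1 mM final) and compound 10 min at room temperature, then stimulated with NKH477 (200nM […]) for 30 min. cAMP read by HTRF (665/620 nm).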

[19] = molecular target: D(2) dopamine receptor (Homo sapiens) (UniProt P14416); experiment: Dopamine D2 receptor (DRD2) small molecule antagonists, cell-based qHTS assay (AID 1963595; active = well fitted inhibition curve with a large enough effect in the signal ratio in the repeat runs, with a control signal flat; the % refers to the signal ratio)
Method in brief: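 In this cell-based antagonist screen, compounds act for 10 min at room temperature before a 30 min challenge with 12 nM quinpirole and 200 nM NKH477. cAMP is quantified by HTRF competition in DRD2-HEK293 cells containing 0.1 mM Ro20-1724.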

[20] = Nuclear factor erythroid 2-related factor 2/antioxidant responsive element (Nrf2/ARE) small molecule agonists: luciferase reporter gene qHTS assay in human keratinocytes (AID 1919969); also: nearly all actives have a fitted effect of over 35% in size; also: potency is read from the fitted curve at half-maximal effect

Chain of Muscarinic acetylcholine receptor M1 (Homo sapiens) (P11229 whole entry, looked up): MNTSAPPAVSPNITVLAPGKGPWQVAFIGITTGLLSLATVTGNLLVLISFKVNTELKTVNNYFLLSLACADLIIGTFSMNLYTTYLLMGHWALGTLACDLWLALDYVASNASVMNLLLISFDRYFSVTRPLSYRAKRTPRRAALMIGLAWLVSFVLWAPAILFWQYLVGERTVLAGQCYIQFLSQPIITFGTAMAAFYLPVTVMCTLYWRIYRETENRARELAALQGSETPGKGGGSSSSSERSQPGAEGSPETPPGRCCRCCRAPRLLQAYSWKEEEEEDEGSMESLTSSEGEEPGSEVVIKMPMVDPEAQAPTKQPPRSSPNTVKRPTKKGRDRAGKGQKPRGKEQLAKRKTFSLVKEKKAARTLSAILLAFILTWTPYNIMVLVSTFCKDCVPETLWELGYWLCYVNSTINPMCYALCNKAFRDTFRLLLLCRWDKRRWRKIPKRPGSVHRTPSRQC
Chain of KiSS-1 receptor (Homo sapiens) (Q969F8 whole entry, looked up): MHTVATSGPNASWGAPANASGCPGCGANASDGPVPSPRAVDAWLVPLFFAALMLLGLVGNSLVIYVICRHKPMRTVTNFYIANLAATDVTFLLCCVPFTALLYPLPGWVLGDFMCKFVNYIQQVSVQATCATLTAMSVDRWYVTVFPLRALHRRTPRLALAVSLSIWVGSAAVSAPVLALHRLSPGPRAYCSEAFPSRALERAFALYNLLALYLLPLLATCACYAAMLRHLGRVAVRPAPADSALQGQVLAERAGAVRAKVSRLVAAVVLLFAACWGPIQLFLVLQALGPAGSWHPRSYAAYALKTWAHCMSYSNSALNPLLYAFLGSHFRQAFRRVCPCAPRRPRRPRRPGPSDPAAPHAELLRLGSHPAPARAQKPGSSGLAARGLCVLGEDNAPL
Chain of D(2) dopamine receptor (Homo sapiens) (P14416 whole entry, looked up): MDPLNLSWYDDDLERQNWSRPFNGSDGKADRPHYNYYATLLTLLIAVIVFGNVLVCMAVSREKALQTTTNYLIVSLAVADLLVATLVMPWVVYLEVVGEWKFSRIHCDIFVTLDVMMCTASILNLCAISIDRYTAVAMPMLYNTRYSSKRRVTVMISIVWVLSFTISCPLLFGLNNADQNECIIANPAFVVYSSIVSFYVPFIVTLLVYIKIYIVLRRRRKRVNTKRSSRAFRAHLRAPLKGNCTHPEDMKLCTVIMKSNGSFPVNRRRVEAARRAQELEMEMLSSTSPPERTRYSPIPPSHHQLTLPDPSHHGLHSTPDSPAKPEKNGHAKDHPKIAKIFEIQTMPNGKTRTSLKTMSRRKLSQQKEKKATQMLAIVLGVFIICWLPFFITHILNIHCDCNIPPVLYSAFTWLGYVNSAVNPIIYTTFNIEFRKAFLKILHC
Chain of 5-hydroxytryptamine receptor 2A (Homo sapiens) (P28223 whole entry, looked up): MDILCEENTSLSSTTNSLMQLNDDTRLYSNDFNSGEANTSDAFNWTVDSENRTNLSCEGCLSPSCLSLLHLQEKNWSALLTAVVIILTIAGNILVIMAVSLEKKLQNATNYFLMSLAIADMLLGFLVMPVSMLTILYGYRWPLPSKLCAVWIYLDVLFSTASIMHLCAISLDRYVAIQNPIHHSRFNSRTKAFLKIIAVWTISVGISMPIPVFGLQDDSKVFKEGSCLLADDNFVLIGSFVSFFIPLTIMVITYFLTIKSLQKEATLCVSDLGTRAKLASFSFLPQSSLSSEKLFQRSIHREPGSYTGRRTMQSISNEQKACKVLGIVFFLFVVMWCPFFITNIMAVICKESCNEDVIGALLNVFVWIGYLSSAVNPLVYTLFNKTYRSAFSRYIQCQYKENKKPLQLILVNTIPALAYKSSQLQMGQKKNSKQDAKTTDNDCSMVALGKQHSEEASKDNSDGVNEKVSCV
Chain of Beta-2 adrenergic receptor (Homo sapiens) (P07550 whole entry, looked up): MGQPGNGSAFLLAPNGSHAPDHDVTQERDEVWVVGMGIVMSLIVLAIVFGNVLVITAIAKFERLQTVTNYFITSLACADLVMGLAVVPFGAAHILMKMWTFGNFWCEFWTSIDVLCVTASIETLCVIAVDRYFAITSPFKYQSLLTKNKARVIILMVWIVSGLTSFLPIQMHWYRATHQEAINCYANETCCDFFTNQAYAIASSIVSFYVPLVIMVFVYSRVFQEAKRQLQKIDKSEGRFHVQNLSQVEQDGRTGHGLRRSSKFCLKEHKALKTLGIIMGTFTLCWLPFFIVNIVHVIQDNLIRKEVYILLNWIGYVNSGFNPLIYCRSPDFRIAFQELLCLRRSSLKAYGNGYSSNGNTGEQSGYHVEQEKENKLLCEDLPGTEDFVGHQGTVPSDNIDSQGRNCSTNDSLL

| Compound | Potency [1] | Potency [2] | Potency [3] | Potency [4] | Potency [5] | Potency [6] | Potency [7] | Potency [8] | Potency [9] | Potency [10] | Potency [11] | Potency [12] | Potency [13] | Potency [14] | Potency [15] | Potency [16] | Potency [17] | Potency [18] | Potency [19] | Potency [20] |
| --- | --- | --- | --- | --- | --- | --- | --- | --- | --- | --- | --- | --- | --- | --- | --- | --- | --- | --- | --- | --- |
| O=C1c2ccccc2C(=O)C1c1ccc2cc(S(=O)(=O)O)cc(S(=O)(=O)O)c2n1 | 58.9 µM (active) | inactive | inactive | inactive | inactive | inactive | inactive | inactive | inactive | inactive | inactive | inactive | inactive | inactive | inactive | inactive | inactive | inactive | inactive |  |
| C=C(C)C(=O)NCCCN(C)C | inactive | inactive | inactive | inactive | inactive | inactive | inactive | inactive | inactive | inactive | inactive | inactive | inactive | inactive | inactive | inactive | inactive | inactive | inactive |  |
| N=c1nc(N2CCCCC2)cc(N)n1O | inactive | inactive | inactive | inactive | inactive | inactive | inactive | inactive | inactive | inactive | inactive | inactive | inactive | inactive | inactive | inactive | inactive | inactive | inactive |  |
| CC(=O)OC[C@H]1O[C@@H](OC(C)=O)[C@H](OC(C)=O)[C@@H]1OC(C)=O | inactive |  | inactive | inactive | inactive | inactive | inactive | inactive | inactive | inactive | inactive | inactive | inactive | inactive | inactive | inactive | inactive | inactive | inactive | inactive |
| COC(=O)Cc1cccc2ccccc12 | inactive | inactive | inactive | inactive | inactive | inactive | inactive | inactive | inactive | inactive | inactive | inactive | inactive | inactive | inactive | inactive | inactive | inactive | inactive |  |
| NNC(=O)c1cccc(C(=O)NN)c1 | inactive | inactive | inactive | inactive | inactive | inactive | inactive | inactive | inactive | inactive | inactive | inactive | inactive | inactive | inactive | inactive | inactive | inactive |  |  |
| CCOc1ccc2c(c1)C(C)=CC(C)(C)N2 | inactive |  | inactive | inactive |  | inactive | inactive | inactive | inactive |  | 54.7 µM (active) and inactive | inactive | 54.7 µM (active) and inactive |  |  |  |  |  |  | 68.2 µM (active) and 68.6 µM (active) |
| CCN1CCc2nc(N)oc2CC1 | inactive | inactive | inactive | inactive | inactive | inactive | inactive | inactive | inactive | inactive | inactive | inactive | inactive | inactive | inactive | inactive |  | 26.6 µM (active) | inactive |  |
| CC1(C)[C@H]2CC[C@](C)(C2)[C@H]1O | inactive | inactive | inactive | inactive | inactive | inactive | inactive | inactive | inactive | inactive | inactive | inactive | inactive | inactive | inactive | inactive | inactive |  |  |  |
| C=C(C)C(=O)OCCC(F)(F)C(F)(F)C(F)(F)C(F)(F)C(F)(F)C(F)(F)F | inactive | inactive |  | inactive | inactive | inactive |  | inactive | inactive | inactive |  | inactive | inactive | inactive | inactive | inactive | inactive | inactive | inactive | inactive |
| COC(=O)c1ccc([N+](=O)[O-])cc1 | inactive | inactive |  | inactive | inactive | inactive | inactive | inactive | inactive | inactive |  | inactive | inactive | inactive | inactive | inactive | inactive | inactive | inactive | inactive |
| CC(C)(C)c1cc(C(C)(C)C)c(O)c(C(C)(C)C)c1 | inactive and 48.6 µM (active) | inactive | inactive | inactive | inactive | inactive | inactive | inactive | inactive | inactive | 5.49 µM (active) | inactive | inactive | inactive | inactive | inactive | inactive | inactive | inactive |  |
| COc1cccc2c1C(=O)c1c(O)c3c(c(O)c1C2=O)C[C@@](O)(C(C)=O)C[C@@H]3O[C@H]1C[C@H](N)[C@H](O)[C@H](C)O1 | 6.15 µM (active) and 2.37 µM (active) | inactive | inactive |  |  |  |  |  |  |  |  |  |  |  |  |  |  |  |  |  |
| COCCOCCOCCOCCOCCO | inactive |  |  | inactive | inactive | inactive | inactive | inactive | inactive | inactive | inactive | inactive | inactive | inactive | inactive | inactive | inactive | inactive | inactive | inactive |
| COc1cc(Cl)ccc1Cl | inactive |  | inactive | inactive | inactive | inactive | inactive | inactive | inactive | inactive | inactive |  | inactive | inactive | inactive |  |  | inactive | inactive | inactive |
